The results in this text go back to PubChem BioAssay (NCI).

The panel holds about 83,000 compounds, 20% with a hit somewhere; the sample as a whole holds those more often.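 Cells were grown in 96-well plates and exposed to the test compound at a single concentration for 48 hours; results are reported as percent growth, with values below 10 considered active.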 Unmarked numbers belong to inactive results. Activity calls are given as the source filed them.

Test systems include NCI-H23 lung; NCI-H226 lung; NCI-H322M lung; HOP-62 NSCLC; NCI-H460 lung; NCI-H522 lung; A549/ATCC NSCLC; 786-0 renal; COLO 205 colon; DU-145 prostate; K-562 leukemia; MDA-MB-231 breast; RXF 393 renal; SF-268 CNS; SF-295 CNS; SF-539 CNS; UACC-257 melanoma; M14 melanoma; HCT-15 colon; MALME-3M melanoma.
Holding throughout (test): NCI-60 one-dose screen, 48 h (100 = growth as untreated, 0 = no growth, -100 = all killed)
What all share (conditions): 10 µM unless noted

For `COc1ccc(/C=N\Nc2ccc([N+](=O)[O-])cn2)cc1OC`, the growth in the assay on NCI-H23 lung is 88.4%; in the assay on NCI-H226 lung, 34.7%; with NCI-H322M lung it was 10.8%; in the assay with HOP-62 NSCLC it was 25.4%; in the assay on NCI-H460 lung, 1.43% (active); with NCI-H522 lung it was 47.9%. For the same compound, the growth with A549/ATCC NSCLC was 30.3%; in the assay on 786-0 renal, 10.2%; in the assay with COLO 205 colon it was 67.5%; in the assay with DU-145 prostate it was 73.7%; with K-562 leukemia it was 93.7%; with MDA-MB-231 breast, -0.447% (active). In addition, the growth in the assay with RXF 393 renal is 51.6%; with SF-268 CNS, 73.3%; in the assay on SF-295 CNS, 35.4%; in the assay on SF-539 CNS it was 32.1%; in the assay on UACC-257 melanoma it was 67.6%; in the assay with M14 melanoma, 110%. Further, the growth with HCT-15 colon was 95.8%.
Take `COc1cc(/C=C/C(=O)c2ccc(F)cc2)ccc1OCCCCCOc1cc2c(cc1OC)C(=O)N1CCCC1C=N2` (stereo unspecified): the growth was -32.6% (active) in the assay on NCI-H23 lung; -49.7% (active) in the assay on NCI-H226 lung; -2.96% (active) in the assay with NCI-H322M lung; -34.8% (active) with HOP-62 NSCLC; 3.88% (active) with NCI-H460 lung; -59.9% (active) in the assay with NCI-H522 lung. The growth in the assay on A549/ATCC NSCLC was 4.95% (active); in the assay on 786-0 renal, -43.3% (active); with COLO 205 colon it was -72% (active); with DU-145 prostate it was -13.1% (active); in the assay with K-562 leukemia, -6.46% (active); in the assay with MALME-3M melanoma, -77.6% (active). Besides, the growth with MDA-MB-231 breast is -33% (active); with SF-268 CNS, -29.9% (active); in the assay on SF-295 CNS, 72.2%; in the assay on SF-539 CNS it was -67.1% (active); in the assay on UACC-257 melanoma it was 8.38% (active); in the assay on M14 melanoma, -70% (active). Also, the growth with HCT-15 colon was -3.47% (active).
On to `CCOC(=O)c1c(C)c(C(=O)OCC)n(C)c1C`, for which the growth in the assay on NCI-H23 lung is 121%; in the assay with NCI-H226 lung it was 66.6%; in the assay with NCI-H322M lung, 85.4%; in the assay on HOP-62 NSCLC, 74.4%; in the assay on NCI-H460 lung, 117%; in the assay on NCI-H522 lung it was 102%. The growth was 91.7% with A549/ATCC NSCLC; 92.5% in the assay on 786-0 renal; 141% in the assay with COLO 205 colon; 99% with DU-145 prostate; 103% with K-562 leukemia; 112% in the assay with MALME-3M melanoma. Moreover, the growth in the assay on MDA-MB-231 breast is 85.6%; in the assay on SF-268 CNS, 93.9%; in the assay on SF-295 CNS, 87.1%; in the assay on SF-539 CNS, 101%; in the assay with UACC-257 melanoma, 134%; with M14 melanoma, 112%. The growth with HCT-15 colon was 102%.
On to `COc1ccc(Nc2nccc(N3CCN(c4c5ccc(Cl)cc5nc5ccc(OC)cc45)CC3)n2)cc1`, for which the growth in the assay with NCI-H23 lung was 95.7%; with NCI-H226 lung, 93.8%; with NCI-H322M lung, 83.5%; with HOP-62 NSCLC it was 95.6%; in the assay with NCI-H460 lung, 85.8%; with NCI-H522 lung, -58.3% (active). In addition, the growth in the assay with A549/ATCC NSCLC was 75.2%; in the assay on 786-0 renal it was 60%; in the assay with COLO 205 colon it was 61.1%; in the assay with DU-145 prostate, 86.6%; with K-562 leukemia, 25.4%; with MALME-3M melanoma, 46%. Moreover, the growth with MDA-MB-231 breast was 61.3%; in the assay on SF-268 CNS, 66.7%; in the assay on SF-295 CNS, 78.6%; in the assay with SF-539 CNS it was 92.8%; with UACC-257 melanoma, 102%; with M14 melanoma it was 88.4%. In addition, in the assay on HCT-15 colon, the growth was 36.9%.
For the compound `COC(=O)CCC1=C(CC(=O)OC)C(C)=N/C1=C\c1[nH]c(-c2ccc[nH]2)cc1OC`, the growth in the assay with NCI-H23 lung was 49.4%; in the assay with NCI-H226 lung, 54.5%; with NCI-H322M lung it was 53.3%; in the assay with HOP-62 NSCLC it was 46.1%; with NCI-H460 lung it was 19.1%; in the assay with NCI-H522 lung, -7% (active). Further, the growth in the assay with A549/ATCC NSCLC was 18%; in the assay with 786-0 renal it was 50.2%; with COLO 205 colon, 30.5%; with DU-145 prostate, 36.9%; in the assay on K-562 leukemia, -3.71% (active); with MDA-MB-231 breast, -12.2% (active). Moreover, the growth with RXF 393 renal is 52.8%; with SF-268 CNS, 44.8%; with SF-295 CNS, 39.3%; with SF-539 CNS, 38.8%; in the assay on UACC-257 melanoma, 32.5%; with M14 melanoma it was 17.2%. Moreover, the growth with HCT-15 colon is 8.89% (active).
In the case of `CCCCCCCCCCCCCCCCN=C(CC(=O)O)C(=O)O`, the growth was 103% in the assay with NCI-H23 lung; 99.4% with NCI-H226 lung; 91.7% in the assay on NCI-H322M lung; 106% in the assay on HOP-62 NSCLC; 82.7% with NCI-H460 lung; 87.5% with NCI-H522 lung. In addition, the growth with A549/ATCC NSCLC is 96.1%; in the assay on 786-0 renal, 95.4%; in the assay on COLO 205 colon, 97.9%; in the assay on DU-145 prostate, 78.8%; in the assay on K-562 leukemia, 80.6%; in the assay on MALME-3M melanoma, 111%. Besides, the growth is 101% with RXF 393 renal; 103% in the assay on SF-268 CNS; 103% in the assay with SF-295 CNS; 125% in the assay with SF-539 CNS; 114% in the assay on UACC-257 melanoma; 95.8% with M14 melanoma. Also, in the assay with HCT-15 colon, the growth is 102%.
For `COc1cc(/C=C2\COc3ccc(O)c(O)c3C2=O)cc(OC)c1`, the growth in the assay on NCI-H23 lung is 49.1%; with NCI-H226 lung it was 68.3%; with NCI-H322M lung, 29.2%; in the assay with HOP-62 NSCLC, 2.74% (active); in the assay with NCI-H460 lung, 10.5%; with NCI-H522 lung it was -42.1% (active). Also, the growth with A549/ATCC NSCLC is 24.6%; in the assay with 786-0 renal it was -29.4% (active); with COLO 205 colon, 32.5%; in the assay with DU-145 prostate it was 9.48% (active); in the assay on K-562 leukemia, -0.232% (active); in the assay on MALME-3M melanoma, -59.4% (active). For the same compound, the growth in the assay with MDA-MB-231 breast is -37.1% (active); in the assay with SF-268 CNS, 11%; in the assay with SF-295 CNS, 80.3%; with SF-539 CNS it was -70.1% (active); in the assay on UACC-257 melanoma it was 6.52% (active); with HCT-15 colon, -24.1% (active).
Turning to `CCN1C(=O)c2ccc3c4c(ccc(c24)C1=O)C(=O)N(CCCNCc1ccccc1OC)C3=O`, the growth was -42.7% (active) in the assay with NCI-H23 lung; -36.6% (active) with NCI-H226 lung; -31.6% (active) in the assay with NCI-H322M lung; -36.8% (active) in the assay with HOP-62 NSCLC; -57.8% (active) in the assay with NCI-H460 lung; -87.1% (active) in the assay on NCI-H522 lung. For the same compound, the growth in the assay with A549/ATCC NSCLC was -58.1% (active); in the assay on 786-0 renal it was -51.5% (active); in the assay on COLO 205 colon it was -81.5% (active); with DU-145 prostate, -87.4% (active); in the assay with K-562 leukemia, -36% (active); in the assay on MALME-3M melanoma it was -87.6% (active). The growth in the assay with MDA-MB-231 breast is 2.92% (active); in the assay on SF-268 CNS, -15.5% (active); with SF-295 CNS it was -69.8% (active); with SF-539 CNS, -96.4% (active); in the assay on UACC-257 melanoma it was -88.6% (active); in the assay with M14 melanoma, -92.8% (active). For the same compound, the growth in the assay with HCT-15 colon was -78.3% (active).
